Some test systems named below: RPMI-8226 leukemia; OVCAR-8 ovarian; OVCAR-5 ovarian; OVCAR-4 ovarian; SK-OV-3 ovarian; IGROV1 ovarian; OVCAR-3 ovarian; HS 578T breast; NCI/ADR-RES ovarian; T-47D breast.
Common to all, as to assay: NCI-60 one-dose screen, 48 h (100 = growth as untreated, 0 = no growth, -100 = all killed)
Conditions in all cases: 10 µM unless noted

Experimental findings from PubChem BioAssay (NCI) are described below.

This is part of a sample that, as a whole, favours compounds with a hit. Of some 83,000 tested, about 20% had one in any assay.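 Method: cells in 96-well plates; compound added at one concentration; 48 h incubation; percent growth measured; values under 10 scored active.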 Unmarked numbers belong to inactive results. The source made the active and inactive calls.

Regarding `COC(=O)C1=Nc2ccc(F)cc2/C1=C/c1sc(=S)[nH]c1O`, the growth was -9.01% (active) with RPMI-8226 leukemia; 13.3% in the assay on OVCAR-8 ovarian; 43.6% with OVCAR-5 ovarian; 58.2% in the assay with OVCAR-4 ovarian; 28.5% in the assay with SK-OV-3 ovarian; 14.4% in the assay with IGROV1 ovarian. Further, the growth in the assay with OVCAR-3 ovarian is -1.67% (active); with HS 578T breast it was 23.1%; with NCI/ADR-RES ovarian, 7.28% (active); in the assay on T-47D breast it was 61.2%.

Regarding `CC/C(=C(\CC)c1ccc(OCC[N+](C)(C)C)cc1)c1ccc(OC)cc1`, the growth in the assay with RPMI-8226 leukemia is 31.1%; in the assay on OVCAR-8 ovarian, 53%; with OVCAR-5 ovarian, 102%; with OVCAR-4 ovarian, 68.5%; with SK-OV-3 ovarian, 86.9%; in the assay with IGROV1 ovarian it was 68.8%. In addition, the growth was 51.3% in the assay with OVCAR-3 ovarian, 72.3% in the assay on HS 578T breast and 107% with NCI/ADR-RES ovarian.

In the case of `Cc1c(-c2noc(-c3ccc([N+](=O)[O-])cc3)n2)no[n+]1[O-]`, the growth is 93.3% in the assay on RPMI-8226 leukemia; 107% in the assay with OVCAR-8 ovarian; 104% with OVCAR-5 ovarian; 102% in the assay with OVCAR-4 ovarian; 111% with SK-OV-3 ovarian; 89.4% with IGROV1 ovarian. In addition, the growth in the assay on OVCAR-3 ovarian is 94.4%; with HS 578T breast, 104%; in the assay with NCI/ADR-RES ovarian, 96.2%.

Regarding `CC(=O)c1ccc(Cc2ccc(C(C)=O)s2)s1`, the growth was 95.2% in the assay with RPMI-8226 leukemia; 107% in the assay on OVCAR-8 ovarian; 100% in the assay with OVCAR-5 ovarian; 96.5% with OVCAR-4 ovarian; 109% with SK-OV-3 ovarian; 96.1% with IGROV1 ovarian. The values for the growth with OVCAR-3 ovarian, in the assay on HS 578T breast and in the assay with NCI/ADR-RES ovarian were 100%, 109% and 106%, respectively.

`CN1CCN(c2nc(Nc3ccc(O)cc3)nc3ccccc23)CC1`: the growth is 32.7% with RPMI-8226 leukemia; 30.1% in the assay with OVCAR-8 ovarian; 82.5% with OVCAR-5 ovarian; 82.9% in the assay with OVCAR-4 ovarian; 57.2% with SK-OV-3 ovarian; 52.1% in the assay on IGROV1 ovarian. Further, the growth with OVCAR-3 ovarian was 59.5%; in the assay with HS 578T breast it was 89.2%; in the assay on NCI/ADR-RES ovarian it was 51.1%.

Regarding `CCCc1c(C)c2sc(=O)[nH]c2[nH]c1=O`, the growth in the assay on RPMI-8226 leukemia is 112%; in the assay with OVCAR-8 ovarian, 104%; in the assay on OVCAR-5 ovarian, 103%; with OVCAR-4 ovarian it was 100%; in the assay on SK-OV-3 ovarian it was 104%; in the assay with IGROV1 ovarian, 112%. The growth is 113% in the assay on OVCAR-3 ovarian, 103% with HS 578T breast, 105% with NCI/ADR-RES ovarian and 102% with T-47D breast.

Take `O=C(O)c1cn(C2CC2)c2cc(N3CCN(C(=O)C[n+]4ccccc4)CC3)c(F)cc2c1=O`: the growth in the assay on RPMI-8226 leukemia was 106%; in the assay on OVCAR-8 ovarian, 105%; in the assay with OVCAR-5 ovarian, 104%; in the assay with OVCAR-4 ovarian it was 89.4%; in the assay with SK-OV-3 ovarian, 110%; in the assay with IGROV1 ovarian, 109%. For the same compound, the results for the growth with OVCAR-3 ovarian, in the assay on HS 578T breast and in the assay with NCI/ADR-RES ovarian were 107%, 99.3% and 105%, respectively.

`COc1ccc(-c2nc(-c3ccccn3)c(-c3ccccn3)n2CC(C)C)cc1OC1CCCC1`: the growth in the assay on RPMI-8226 leukemia is -1.78% (active); with OVCAR-8 ovarian it was 15.7%; in the assay on OVCAR-5 ovarian it was 33.8%; in the assay on OVCAR-4 ovarian, 13.5%; in the assay with SK-OV-3 ovarian it was 8.21% (active); in the assay on IGROV1 ovarian, 19.6%. For the same compound, the growth is 15.5% with OVCAR-3 ovarian, 43.3% in the assay on HS 578T breast and 10.9% in the assay with NCI/ADR-RES ovarian.

For the compound `CCOC(=O)c1ccc(N=Cc2sc(=O)[nH]c2O)cc1`, the growth was 101% in the assay with RPMI-8226 leukemia; 92.1% in the assay with OVCAR-8 ovarian; 102% with OVCAR-5 ovarian; 100% in the assay on OVCAR-4 ovarian; 91.6% with SK-OV-3 ovarian; 87.1% in the assay with IGROV1 ovarian. Moreover, the growth in the assay with OVCAR-3 ovarian was 103%; in the assay on HS 578T breast it was 88.1%; in the assay on NCI/ADR-RES ovarian, 96.8%; in the assay with T-47D breast, 92.3%.

On to `Cn1cc([C@@H]2Nc3ccc4[nH]ncc4c3[C@H]3[C@H]4CCC(C4)[C@H]32)c(C(F)(F)F)n1`, for which the growth with RPMI-8226 leukemia was 46.6%; in the assay on OVCAR-8 ovarian it was 62.5%; in the assay with OVCAR-5 ovarian, 79.4%; in the assay on OVCAR-4 ovarian it was 77.4%; in the assay on SK-OV-3 ovarian, 77.4%; with IGROV1 ovarian, 56.7%. For the same compound, the values for the growth in the assay with OVCAR-3 ovarian, in the assay on HS 578T breast and in the assay with NCI/ADR-RES ovarian were 34.7%, 34% and 31.3%, respectively.

As to `Oc1ccc(-c2nc(-c3ccc4oc5ccc(-c6[nH]c(-c7ccc(O)cc7)nc6-c6ccccc6)cc5c4c3)c(-c3ccccc3)[nH]2)cc1`, the growth with RPMI-8226 leukemia was 19.8%; in the assay with OVCAR-8 ovarian, 72.8%; in the assay on OVCAR-5 ovarian, 74.3%; in the assay with OVCAR-4 ovarian, 52.9%; in the assay on SK-OV-3 ovarian, 87%; in the assay with IGROV1 ovarian, 34.1%. The growth was 43.6% in the assay with OVCAR-3 ovarian, 66.8% in the assay on HS 578T breast, 72.3% in the assay on NCI/ADR-RES ovarian and 46.8% in the assay on T-47D breast.

Turning to `O=C(Nc1ccc(Cl)cc1F)c1cc(I)ccc1O`, the growth in the assay on RPMI-8226 leukemia is 3.96% (active); in the assay on OVCAR-8 ovarian, 10.1%; in the assay with OVCAR-5 ovarian, 79.9%; in the assay on OVCAR-4 ovarian, 23.1%; in the assay on SK-OV-3 ovarian it was -4.98% (active); in the assay on IGROV1 ovarian it was 27.2%. The growth in the assay on OVCAR-3 ovarian is 10.4%; with HS 578T breast, 3.41% (active); in the assay with NCI/ADR-RES ovarian, 11.3%; in the assay with T-47D breast, -0.952% (active).

`Cc1ccc(NCCNCC(O)CO)c2c(=O)c3ccccc3sc12` (stereo not drawn): the growth in the assay on RPMI-8226 leukemia was 34.6%; in the assay with OVCAR-8 ovarian, 14.2%; with OVCAR-5 ovarian, 46.8%; in the assay on OVCAR-4 ovarian, 34.7%; with SK-OV-3 ovarian it was 31.8%; in the assay with IGROV1 ovarian, 24.3%. For the same compound, the growth is 29.9% with OVCAR-3 ovarian, 33.1% with HS 578T breast, 26.8% in the assay on NCI/ADR-RES ovarian and 53.8% in the assay on T-47D breast.

Take `O=C(c1ccccc1)N(C(=S)NCCc1ccc(Cl)cc1)c1ccccc1`: the growth in the assay with RPMI-8226 leukemia is -30.9% (active); with OVCAR-8 ovarian it was 105%; in the assay on OVCAR-5 ovarian, 91.2%; with OVCAR-4 ovarian, 96.9%; in the assay with SK-OV-3 ovarian, 114%; with IGROV1 ovarian, 102%. The growth in the assay with OVCAR-3 ovarian is 98%; in the assay on HS 578T breast it was 112%; in the assay on NCI/ADR-RES ovarian, 99%; in the assay with T-47D breast, 59.6%.
